Measurements as given in PubChem BioAssay (NCATS).
Records with an inconclusive call do not appear. A call without a number means that no potency is given here. Values without a mark were called inactive. Activity calls are given as the source filed them. Calls come from the whole dose curve; as a rule, active = well fitted cell-killing curve with a large enough effect; inconclusive = small, poorly fitted or top-dose-only effect, or effect the other way; inactive = flat fitted curve, though single readings scatter.

tested on: SKOV3; assay: Primary qHTS to identify gynecologic anti-cancer compounds using libraries of approved drugs and bioactive compounds (AID 1345084); conditions: Gynecologic cancer cell panel viability, ATPlite luminescence, 48 h; series mostly up to 57.5 µM; note: nearly all actives have a fitted effect of over 55% in size
Summary of the method: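 In this quantitative HTS, cell killing is estimated from loss of ATP-dependent luciferase light. Cells see five compound concentrations over a 48 h exposure.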

| Structure (SMILES) | Potency | activity change, negative = cytotoxicity |
| --- | --- | --- |
| Cc1cn2cc(CC(=O)N3CCC4(CC3)CN(Cc3ccc(-n5nccn5)cc3Cl)C4)nc2s1 | inactive | – |
| O=C(OCC1=CC(Cl)C(O)C(OC(=O)c2ccccc2)C1O)c1ccccc1 (stereo not drawn) | inactive | – |
| C=C1C(OC(C)=O)CCC2(C)CC3(O)OC(=O)C(C)=C3CC12 (stereo not drawn) | inactive | – |
| C=C1CC[C@@]2(OC1)O[C@H]1CC3C4CC=C5C[C@@H](O[C@@H]6O[C@@H](C)[C@H](O)[C@@H](O)[C@H]6O)C[C@@H](O[C@@H]6O[C@H](C)[C@H](O)[C@H](O)[C@H]6O[C@@H]6O[C@@H](C)[C@H](O)[C@@H](O)[C@H]6O)[C@]5(C)C4CC[C@]3(C)[C@H]1[C@@H]2C (stereo partly drawn) | – | -7.76% [at 11.6 µM] |
| Cc1c(O)cc2c(c1O)COC1(O)CCCOC21 (stereo not drawn) | inactive | – |
| COc1cc(Nc2nc3c(s2)CCCC3c2ccccc2)ccc1-n1cnc(C)c1 (stereo not drawn) | – | 7.37% [at 11.6 µM] |
| C/C=C1/[C@H](O[C@@H]2O[C@H](CO)[C@@H](O)[C@H](O)[C@H]2O)OC=C(C(=O)OC)[C@H]1CC(=O)OCCc1ccc(O)c(O)c1 | inactive | – |
| CC(=O)C1CCC(=O)N1Cc1ccccc1 (stereo not drawn) | inactive | – |
| COc1cccc(Cn2ncc3c4sc(S(C)=O)cc4n(C)c3c2=O)c1 (stereo not drawn) | inactive | – |
| O=S(=O)(O)c1ccc(Nc2ncnc3c2ncn3[C@@H]2O[C@H](CO)[C@@H](O)[C@H]2O)cc1 | inactive | – |
| CC(C)c1ccc2c(c1)C(O)CC1C(C)(C(=O)O)CCCC21C (stereo not drawn) | inactive | – |
| CC1=C(C)C(=O)OC(C(C)C2C(O)CC3C4C5OC5C5(O)CC(OC6OC(CO)C(OC7OC(C)C(O)C(O)C7O)C(O)C6O)CC(O)C5(C)C4CCC32C)C1 (stereo not drawn) | inactive | – |
| CCc1cc(CC[C@]2(C3CCCC3)CC(O)=C(Cc3nc4nc(C)cc(C)n4n3)C(=O)O2)cc(CC)n1 | inactive | – |
| C[C@@]1(C(=O)O)CCC[C@@]2(C)C3=CC[C@H]4C[C@@]3(CC[C@H]12)CC4(O)CO (stereo partly drawn) | inactive | – |
| C=C[C@H]1[C@H](O[C@@H]2O[C@H](CO)[C@@H](O)[C@H](O)[C@H]2O)OC=C(C(=O)OC)[C@H]1CCO | inactive | – |
| O=C(O)C1(c2ccc(-c3ccc(Cl)c(Cl)c3)c(F)c2)CC1 | inactive | – |
| CC1=CCC2C(C)(C)CCCC2(C)C1CC12OC1C(O)C(CO)=CC2O (stereo not drawn) | inactive | – |
| C[C@]12CCC[C@](C)(C(=O)O)C1[C@@H](O)[C@@H](O)C13CC(CCC12)C(CO)(O[C@@H]1O[C@H](CO)[C@@H](O)[C@H](O)[C@H]1O)C3 (stereo partly drawn) | inactive | – |
| CC(=O)NC1CC(=O)C23C(=O)NC(Cc4c[nH]c5ccccc45)C2C(C)=C(C)C(O)C3/C=C/CC(C)/C=C(/C)C(O)C1O (stereo not drawn) | inactive | – |

| Structure (SMILES) | Potency | activity change, negative = cytotoxicity |
| --- | --- | --- |
| C/C=C/C(=O)OC1/C=C/C(O)C(OC(C)=O)CCC(=O)OC1C (stereo not drawn) | inactive | – |
| C/C=C/C=C/C1=C2C(=O)C3(C)C4C(C(=O)CC(O)/C=C/C)=C(O1)C1(C)C2C2(C)OC1(O)C4(C)OC23O (stereo not drawn) | inactive | – |
| COC(=O)/C=C/c1ccc(O[C@@H]2O[C@H](CO)[C@@H](O)[C@H](O)[C@H]2O)cc1 | inactive | – |
| CC(=O)OC1CC2C(C)(C)C(=O)C=CC2(C)C2CC(=O)C3=C(CCC3C3=CC(O)OC3=O)C12C (stereo not drawn) | inactive | – |
| CC1CC2(O)OC(=O)C3=C2C(CCC3)[C@@]12C[C@@H](c1ccoc1)OC2=O (stereo partly drawn) | inactive | – |
| COc1c2c(c(C)c3c1C(=O)OC3)OC1(C)CC(O)C34OC(OC)(CCC3(C)C1C2)OC4(C)CO (stereo not drawn) | inactive | – |
| C[C@@H]1O[C@@H](OC2C(O[C@H]3[C@H](O[C@H]4CC[C@@]5(C)C(CC[C@]6(C)C5CC=C5C7CC(C)(C)CC(O)[C@]7(C)CC[C@]56C)C4(C)C)O[C@H](C(=O)O)[C@@H](O)[C@@H]3O)OC(CO)C(O)C2O)[C@H](O)[C@H](O)[C@H]1O (stereo partly drawn) | – | 6.34% [at 11.6 µM] |
| CN1CCN(C(=O)c2cc3cc(Cl)ccc3[nH]2)CC1 | inactive | – |
| O=C1OC(c2ccc(O)cc2)C(O)=C1Cc1ccccc1 (stereo not drawn) | inactive | – |
| CC(O)C(O)/C=C/C=C/C(=O)O[C@@H]1C=C(C(=O)O)[C@](O)(CO)[C@@]2(C)CCCC(C)(C)[C@H]12 (stereo partly drawn) | inactive | – |
| CC1=CC2=C(C)C(=O)[C@](C)(O)[C@H](O)C2=CO1 | inactive | – |
| CCC(=O)OCC(=O)[C@@]1(OC(=O)CC)[C@@H](C)C[C@H]2[C@@H]3CCC4=CC(=O)C=C[C@]4(C)[C@@]3(F)[C@@H](O)C[C@@]21C | inactive | – |
| C=C1C[C@]23C[C@H]1CC[C@H]2[C@]1(C)CC[C@H](O)[C@@](C)(C(=O)O)[C@H]1[C@@H]3C(=O)O | inactive | – |
| CC(=O)OCC1OC(OC2COC(OC3COC(OC4C(OC5C(CO)OC(OC6CCC7(C)C(CCC8(C)C7CC=C7C9CC(C)(C)CCC9(C(=O)OC9OC(CO)C(O)C(O)C9OC9OCC(OC%10OCC(O)(CO)C%10O)C(O)C9O)C(O)CC78C)C6(C)C)C(O)C5O)OCC(O)C4O)C(O)C3O)C(O)C2O)C(OC(=O)/C=C/c2ccccc2)C(O)C1OC(C)=O (stereo not drawn) | – | 14.7% [at 6.55 µM] |
| Cc1ccc(-c2c(-c3nn(C)c4ncnc(N5CC[C@H](N6CCCCC6)C5)c34)cnn2C)cc1 | inactive | – |
| CC(C)NC(=O)c1ccc(C#Cc2ccncc2)cn1 | inactive | – |
| CC(=O)OC1C(C)C2C(OC3OC(CO)C(O)C(O)C3O)OC=C(C(=O)O)C2C1OC(=O)c1ccccc1 (stereo not drawn) | inactive | – |
| O=C(N[C@@H]1CC[C@@H](c2cccc(F)c2F)CN(CC(F)(F)F)C1=O)N1CCC(n2c(=O)[nH]c3ncccc32)CC1 | inactive | – |
| O=C(Nc1cc(-c2ccccc2)nn1-c1ccccc1)c1ccc([N+](=O)[O-])cc1 | inactive | – |
